# Measured values as given in PMC8384837, “Expanding the binding specificity for RNA recognition by a PUF domain”.
# Tests used:
# Test in all cases: yeast three-hybrid, YBZ-1, SC-Leu-His + 0.5 mM 3-AT, 4 days
# Settings in all cases: tags: N-Gal4 AD-HA kept; label: inside an RPR1-promoter hybrid RNA with tandem MS2 sites; ssRNA
# PUM1 PUF domain R5-QWN = PUM1 PUF domain R5-QWN (Homo sapiens, UniProt Q14671 828-1176, C1007Q;R1008W;Q1011N)
# Summary of the method: (§1)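 Each repeat of the Pumilio-1 PUF domain was randomized at its three base-contacting residues, and these libraries were co-expressed from a centromeric plasmid with matching RNA elements in strain YBZ-1. After four days on SC-Leu (input) or SC-Leu-His + 0.5 mM 3-AT (selection), the repeat regions were PCR-amplified and Illumina-sequenced. The interaction score compares variant frequency between input and selection as a log change, computed in log2 with a pseudocount of 1 for absent variants.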
# PUM1 PUF domain R5-RQS = PUM1 PUF domain R5-RQS (Homo sapiens, UniProt Q14671 828-1176, C1007R;R1008Q;Q1011S)
# Chain of PUM1 PUF domain R5-RQS (Q14671 828-1176 C1007R/R1008Q/Q1011S): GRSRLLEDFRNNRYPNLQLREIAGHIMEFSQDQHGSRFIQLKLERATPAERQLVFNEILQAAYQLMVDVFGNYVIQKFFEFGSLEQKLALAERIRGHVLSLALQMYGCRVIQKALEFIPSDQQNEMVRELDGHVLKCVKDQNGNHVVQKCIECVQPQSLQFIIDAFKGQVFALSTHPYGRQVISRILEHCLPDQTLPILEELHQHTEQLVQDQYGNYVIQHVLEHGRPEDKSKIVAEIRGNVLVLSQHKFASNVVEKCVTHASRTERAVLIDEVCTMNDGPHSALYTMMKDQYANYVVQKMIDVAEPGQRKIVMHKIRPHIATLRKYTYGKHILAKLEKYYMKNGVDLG
# Summary of the method: as §1
# PUM1 PUF domain R5-RRL = PUM1 PUF domain R5-RRL (Homo sapiens, UniProt Q14671 828-1176, C1007R;Q1011L)
# Chain of PUM1 PUF domain R5-RRL (Q14671 828-1176 C1007R/Q1011L): as the sequence (Q14671 828-1176 C1007R/R1008Q/Q1011S) above, with Q181R, S184L counted along it
# Summary of the method: as §1
# PUM1 PUF domain R7-RVL = PUM1 PUF domain R7-RVL (Homo sapiens, UniProt Q14671 828-1176, S1079R;N1080V;E1083L)
# Chain of PUM1 PUF domain R7-RVL (Q14671 828-1176 S1079R/N1080V/E1083L): as the sequence (Q14671 828-1176 C1007R/R1008Q/Q1011S) above, with R180C, Q181R, S184Q, S252R, N253V, E256L counted along it
# Summary of the method: as §1
# PUM1 PUF domain R4-WGC = PUM1 PUF domain R4-WGC (Homo sapiens, UniProt Q14671 828-1176, N971W;H972G;Q975C)
# Chain of PUM1 PUF domain R4-WGC (Q14671 828-1176 N971W/H972G/Q975C): as the sequence (Q14671 828-1176 C1007R/R1008Q/Q1011S) above, with N144W, H145G, Q148C, R180C, Q181R, S184Q counted along it
# Summary of the method: as §1
# Chain of PUM1 PUF domain R5-QWN (Q14671 828-1176 C1007Q/R1008W/Q1011N): as the sequence (Q14671 828-1176 C1007R/R1008Q/Q1011S) above, with R180Q, Q181W, S184N counted along it
sequence,measurement,setting,value
GGCUAGAACUAGUGGAUCCCCCGGCGCCCGGCGGCUCGAGCCCGGGUAAGUGUGAAUAGUCUGCAUGCCGCCGGGCGCCAUGCCUGCAGGUCGACUCUAGAAAACAUG,binding signal,PUM1 PUF domain R5-QWN,4.78 log2 enrichment (interaction score)
same,binding signal,PUM1 PUF domain R5-RQS,1.05 log2 enrichment (interaction score)
same,binding signal,PUM1 PUF domain R5-RRL,1.14 log2 enrichment (interaction score)
GGCUAGAACUAGUGGAUCCCCCGGCGCCCGGCGGCUCGAGCCCGGGUAAGUUUAAAUAGUCUGCAUGCCGCCGGGCGCCAUGCCUGCAGGUCGACUCUAGAAAACAUG,binding signal,PUM1 PUF domain R7-RVL,3.33 log2 enrichment (interaction score)
GGCUAGAACUAGUGGAUCCCCCGGCGCCCGGCGGCUCGAGCCCGGGUAAGUGUAUAUAGUCUGCAUGCCGCCGGGCGCCAUGCCUGCAGGUCGACUCUAGAAAACAUG,binding signal,PUM1 PUF domain R4-WGC,4.53 log2 enrichment (interaction score)
